Screening results from PubChem.
HT1080 IDH1KD tx: HT-1080 IDH1 knockdown cell toxicity (counter line). HT-1080 IDH1 knockdown viability, ATP luminescence, 48 h. Potency, µM (highest dose often 46.1 µM), inactives show at the top dose activity, negative = toxicity, actives largely listed as cytotoxic. actives 2% (n = 360,000). AID 686971;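 further: 0% = DMSO wells and -100% = cell-free medium wells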
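Cytotoxicity counter-line: IDH1KD HT-1080, 48 h, CellTiter-Glo. Curves classed by r2, magnitude and activity.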
KB-V1 cytotox: KB-V1 MDR subline cytotoxicity | KB-V1 MDR cells viability, CellTiter-Glo, 72 h | Potency, µM (top dose mostly 46.1 µM), hits mostly cytotoxic | actives 3.4% (n = 400,000); further: on the % scale 0 is the no-effect control and ±100 the full control effect; nearly all actives have a fitted effect of over 60% in size
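KB-V1, DMEM (no phenol red) + 10% FBS; cpd pin-transferred, titration series; 72 h, 37 degrees C; CellTiter-Glo, luminescence. Data normalized, curve-fit.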
KB-3-1 tox: kills parental KB-3-1 adenocarcinoma cells. KB-3-1 viability, CellTiter-Glo ATP luminescence, 72 h. Potency, µM (doses to about 46.1 µM), usual class: cytotoxic. actives 1.4% (n = 400,000); further: on the % scale 0 is the no-effect control and ±100 the full control effect; nearly all actives have a fitted effect of over 60% in size
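Cytotoxicity in the drug-sensitive parental line KB-3-1 was scored as loss of CellTiter-Glo luminescence following 72 h incubation with compound. Values come from curve fitting of normalized concentration-response data.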
MCF10A rereplic: induces DNA re-replication in MCF 10a normal breast cells; MCF 10A DNA re-replication, Hoechst nuclear intensity, 48 h; Potency, µM (doses to about 46.1 µM), for inactives: at the top dose activity, positive = re-replication, most hits filed as activators; actives 2.9% (n = 350,000); AID 624296; further: % of control where 0% means no effect; nearly all actives have a fitted effect of over 50% in size
HT1080-NT tox: kills 2HG-producing HT-1080-NT fibrosarcoma cells; HT-1080-NT fibrosarcoma viability, CellTiter-Glo ATP luminescence, 48 h; Potency, µM (titrated, usually from 46.1 µM), without a hit: at the top dose activity, negative = less viability, hits mostly cytotoxic; actives 1.6% (n = 360,000); AID 686970;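 further: NT is the 2HG producing partner of a matched IDH1 knockdown line; 0% = DMSO-treated cells and -100% = media-only wells without cells; nearly all actives have a fitted effect of over 55% in size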
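A 48-hour cytotoxicity screen used HT-1080-NT cells plated 2 hours before compound delivery. ATP-based CellTiter-Glo luminescence measured viability, normalized to DMSO and no-cell controls.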
SW480 rereplic: DNA re-replication induction in SW480 cells; SW480 DNA re-replication, Hoechst DNA content imaging, 48 h; Potency, µM (doses to about 46.1 µM), without a hit: at the top dose re-replication activation, hits mostly activators; actives 1.8% (n = 340,000); further: % of control where 0% means no effect; nearly all actives have a fitted effect of over 55% in size
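Per well, 250 cells were exposed to pinned compound for 48 hr. Nuclear DNA was visualised with Hoechst (40 min, 37 C) and total object intensity recorded by fluorescence scanning.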
Starred values were filed as active, the others as inactive; i = inactive; ? = inconclusive; . = no result shown; [ ] = remark or other dose. Most compounds without a hit are left out; they make up all but 7.9% or so of the library. The call rests on the fitted dose curve; in most records, active means well fitted curve in the direction sought with a large enough effect; inconclusive means small, poorly fitted or top-dose-only effect, or another doubt; inactive means no such curve, though single readings can be large; an effect the other way counts as inactive or inconclusive. Potency means the concentration at half of the fitted maximal effect.

SMILES	HT1080 IDH1KD tx	KB-V1 cytotox	KB-3-1 tox	MCF10A rereplic	HT1080-NT tox	SW480 rereplic
COc1ccc(S(=O)(=O)NCc2ccc(C(=O)N3CCc4ccccc4C3)cc2)cc1	-1%	5.8µM*	?	2%	4%	-4%
O=C(c1ccc(Cl)cc1)c1oc2ccccc2c1CS(=O)(=O)c1ccccc1	2%	6.5µM*	i	?	14%	-2%
OC(CBr)C[n+]1cc(Br)cc2ccccc21 (stereo not given)	.	i	i	.	.	.
C=CCc1c(O)c(CC)cc2c(C)cc(=O)oc12	-8%	i	i	4%	1%	12µM*
CC(C)(C)NCC(O)COc1ccccc1C1CCCC1 (stereo not given)	?	?	?	-3%	?	?
CC(=O)c1ccc(OCC(O)CN2CCN(Cc3ccccc3)CC2)cc1 (stereo not given)	-1%	i	i	1%	0%	3%
Cc1cccc(C)c1NC(=O)C1(C)CN(S(C)(=O)=O)CC(=O)N1CC(F)(F)F (stereo not given)	7%	i	i	.	4%	.
Cc1cccc(Nc2nc(N)nc(CN3CCN(c4ccccc4)CC3)n2)c1	-2%	15µM*	i	0%	-6%	-7%
CC1(C(=O)NS(=O)(=O)c2cccc(F)c2)CCN1C(=O)Cc1cccs1 (stereo not given)	17%	i	i	.	6%	.
COC(=O)c1sccc1NC(=O)CSc1ccccc1NS(=O)(=O)c1ccc(Br)cc1	-3%	4.1µM*	21µM*	18%	1%	28%
COc1ccc(CCN2C(=O)c3cccc4c(C(=O)N5CCCCC5)ccc(c34)C2=O)cc1OC	4%	2.9µM*	i	?	2%	-1%
CCc1ccc2c(c1)c(=O)c(S(=O)(=O)c1ccc(F)cc1)cn2CC(=O)Nc1ccc(C)cc1C	.	i	i	.	.	.
COc1ccc(CNC(=O)Nc2nc(C(N)Cc3ccc(F)cc3)cs2)cc1 (stereo not given)	13µM*	i	?	.	?	.
Cc1cc(=O)[nH]c(SCC(=O)Nc2c(C)n(C)n(-c3ccccc3)c2=O)c1C#N	1%	i	i	8%	-3%[9.24 µM]	?
Cc1cccc(NC(=O)c2cc(NC(=O)C3CCCCC3C(=O)O)ccc2N2CCCCC2)c1 (stereo not given)	-12%	i	i	15µM*	8%[9.24 µM]	3%
Cc1noc(C)c1S(=O)(=O)N(CC(=O)Nc1ccc(C(F)(F)F)cc1)c1ccc(C(C)C)cc1	.	i	i	.	.	.
Cc1cccc(Nc2nc(N)nc(CN3CCN(Cc4ccc5c(c4)OCO5)CC3)n2)c1	-18%	15µM*	i	8%	-20%	-1%
Cc1nn(-c2ccccc2)c2c1C(O)n1c(nc3ccccc31)S2 (stereo not given)	0%	18µM*	i	16µM*	5%	-3%
Cc1ccc(S(=O)(=O)/N=C2\C=C(NS(=O)(=O)c3ccccc3)C(=O)c3ccccc32)c(C)c1	-7%	i	i	?	-14%	-8%
O=C(CSc1nnc(SCc2ccc(Cl)cc2)s1)N/N=C/c1c[nH]c2ccccc12	18µM*	?	?	?	?	?
Cc1ccccc1NC(=O)CSCn1nnc2c(=O)[nH]c(Cc3ccc(F)cc3)nc21	.	i	i	.	.	.
Nc1[nH]nc2nc3ccccc3cc12	-9%	?	?	1%	-25%	-1%
CCSc1nc2c(c(=O)n(C)c(=O)n2C)n1Cc1ccc(Cl)cc1	0%	13µM*	i	5%	-2%	-10%
